A1 inh = inhibitors of the anti-apoptotic protein A1, read as caspase activation. MEF A1-2A-BIM cells, Caspase-Glo 3/7 luminescence, 3 h; percent of clofoctol response, vehicle zero. caspase activation, % (concentration not given with the values). 330,000 tested, 0.066% active;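 active = over half of replicate activation scores above 10%, or exactly half above 10 with the replicate mean above 10; inconclusive = replicate mean below 10 yet half the replicates above 10; inactive = over half of replicates below 10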
Efflux pump inh = blocks antifungal efflux pumps in multiplex yeast assay. S. cerevisiae Candida pump triplex, Nile Red efflux. inhibition, % at 10 µM. 330,000 tested, 0.44% active. AID 485275;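 active = plate passing quality check with inhibition over a set limit, or well fluorescence over plate mean plus 4 SD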;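 also: Nile Red retained in pooled yeast measured as flow cytometry median fluorescence; higher means more Nile Red kept so more efflux inhibition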
ALR inh = human ALR oxidase inhibition via reduced H2O2. P55789. purified ALR, DTT oxidation, H2O2 HRP-luminol luminescence. inhibition, % (no concentration beside the values). 290,000 tested, 3.8% active. AID 485317;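 active = mean replicate inhibition above about 79%, with every replicate also reaching it, limit read from the data; inconclusive = only one of the two criteria met; inactive = mean below limit and not every replicate reaching it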
AHR activator = human AHR activation | 320,000 tested, 2.5% active | AHR-responsive luciferase reporter cells, luminescence | activation, % at 5 µM | P35869; in the data active = activation above about 47%
VLA-4 inh = inhibition in a human VLA-4 binding assay; P13612; VLA-4 expressing cells, ligand binding flow cytometry; inhibition, % (about 7 µM as worked out from the volumes in the protocol); 330,000 tested, 0.2% active; in the data active = inhibition above about 50%
SUMO Mot1 rescue = blocks SUMOylation pathway, rescuing yeast Mot1-301 growth; S. cerevisiae Mot1-301 growth rescue, ATP luminescence, 38.5C; percent above DMSO median, 100 means doubled; 320,000 tested, 1% active; AID 2716; growth rescue, % at 18.8 µM;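 active = every valid replicate shows activation above 250% relative to neutral control wells; inactive = the rest, any valid replicate at or below 250%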
Of the large screens only hits and unclear results are named; the others gave an inactive call. Most compounds without a hit are left out; they make up all but 7.2% or so of the library.

O=C(O)c1cccc(Nc2ncnc3sccc23)c1	none
S=C(Nc1ccccc1)N1CCc2ccccc21	none
Cc1cc(NC(=O)c2ccccc2)sc1C	none
O=C(O)c1cn(-c2ccc(F)c(F)c2)c2c(F)c(F)c(F)c(F)c2c1=O	none
Cc1ccc(C(=O)NCC(=O)NCCc2ccc(S(N)(=O)=O)cc2)s1	none
Nc1n[nH]c(C2CC2)c1N=Nc1ccc(Cl)c(Cl)c1	AHR activator 96.4
NC(=S)Cc1ccc(Cl)cc1Cl	none
Cc1cccc(N=C2NC(=O)c3cc([N+](=O)[O-])ccc32)c1	none
NC(=O)CSc1cn(CCNC(=O)c2cccs2)c2ccccc12	ALR inh 97.7
CCOC(=O)COc1cccc2c(=O)n(CC(=O)N3CCCc4ccccc43)ccc12	ALR inh 97.2
CCn1c(CNC(=O)c2ccccc2OC)nnc1SCC(=O)c1ccc(F)cc1	none
CC1CC2=C(C(=O)O1)C(c1ccc(Cl)cc1)Nc1ccccc1N2 (stereo not given)	ALR inh 99
COCCn1nnnc1C(c1ccccc1OC)N1CCN(c2ccccc2)CC1 (stereo not given)	ALR inh 83.9, AHR activator 66.9
Cc1nc(N2CCN(C)CC2)c2c(C)c(C(=O)Nc3ccc(C)c(F)c3)sc2n1	ALR inh 96
O=C(N/N=C/c1cc([N+](=O)[O-])ccc1O)c1cccc2ccccc12	none
Cc1ccccc1-c1ccc(Nc2ccc(N3CCOCC3)cc2)nn1	ALR inh 93
CCN(C(=O)/C=C/c1ccc2c(c1)OCO2)c1ccccc1	AHR activator 70
O=C(CNC(=O)c1ccco1)OCC(=O)c1ccc([N+](=O)[O-])cc1	ALR inh 99
O=C(NC1=NCCS1)c1cccc(OC(F)F)c1	none (no result: SUMO Mot1 rescue)
CN(C(=O)CSc1nnc(-c2ccco2)n1Cc1ccccc1)C1CCS(=O)(=O)C1 (stereo not given)	none (no result: ALR inh)
COc1cccc(-n2c(C)cc(/C=C3/C(=N)N4C(=NC3=O)SN=C4S(C)(=O)=O)c2C)c1	ALR inh 97
Cc1cccc(NC(=S)Nc2ccccn2)c1	AHR activator 58.1
CC(C)C(NS(=O)(=O)c1cccs1)C(=O)NCCN1CCN(c2ccccc2)CC1 (stereo not given)	ALR inh 99
CCCc1[nH]nc2c1C(c1ccccc1OC)C(C#N)=C(N)O2 (stereo not given)	none
Cc1cc(C)c2c(c1)N[C@H](c1cccs1)[C@@H]1CCO[C@H]21	none
CCCc1ccc(OCC(O)CN2CCN(c3ccccn3)CC2)cc1 (stereo not given)	none
CCOC(=O)NC(=O)CSc1ccc(C)cc1C	none
CS(=O)(=O)N1CCN=C1SCc1ccc([N+](=O)[O-])cc1	ALR inh 99
CCOCCc1nn2c(=O)cc(CSCC(=O)Nc3ccccc3)nc2s1	ALR inh 99
COc1ccc(NC2CCCN(C(=O)c3c(C)noc3C)C2)cc1 (stereo not given)	ALR inh 98.8
Nc1ccc(S(N)(=O)=O)cc1N	ALR inh 84, AHR activator 115
Cc1cc(C)c(S(=O)(=O)c2ccccc2)c(=O)[nH]1	none
COc1ccc(C(=O)NCCS(=O)(=O)N(C)C2CCCCC2)cc1	none
CCOC(=O)c1nn(-c2ccc3c(c2)OCO3)cc1O	ALR inh 94
O=C(Nc1cccc(S(=O)(=O)N2CCCC2)c1)c1cccc(OC(F)F)c1	SUMO Mot1 rescue 353.0
O=c1c(-c2ccc(O)cc2)coc2c([C@@H]3O[C@H](CO)[C@@H](O)[C@H](O)[C@H]3O)c(O)ccc12	ALR inh 99
O=c1c(NCCc2ccc(Cl)cc2)c(-c2ccccc2)c1=O	none
CCCC(=O)Nc1nc2c(s1)COc1ccccc1-2	none (no result: A1 inh)
COc1ccc(CCNC(=O)CCS(=O)(=O)c2cccc3nsnc23)cc1OC	none (no result: SUMO Mot1 rescue)
O=C(Nc1ccc2c(c1)OCO2)C(c1ccccc1)N1CCC2(CC1)OCCO2 (stereo not given)	none
O=C(CNC(=O)c1ccco1)NCC(=O)OCC(=O)c1ccc(Cl)c([N+](=O)[O-])c1	ALR inh 98
N#CC1(NC(=O)COC(=O)c2cc(=O)[nH]c3ccccc23)CCCCC1	none (no result: ALR inh)
COc1ccccc1NC(=S)Nc1ccccn1	ALR inh 81.9, AHR activator 116.7
N#CCCC(CCC#N)C1=NCCc2ccccc21	none (no result: ALR inh)
CCCn1c(NCc2ccc3c(c2)OCO3)nc2ccccc21	ALR inh 96.5
COc1ccc(NC(=S)N2CCc3ccccc32)cc1OC	AHR activator 53.0
COc1ccc(S(=O)(=O)Cc2ccc(C(=O)N3CCN(c4ccc(Cl)cc4)CC3)o2)cc1	ALR inh 85.5
COc1ccc(NC(=O)CSc2nc3c(sc4ccccc43)c(=O)n2CCCN2CCCC2)cc1	ALR inh 99.0
Cc1cccn2c(=O)c3cc(C(=O)NC4CCCC4)c(=N)n(CC4CCCO4)c3nc12 (stereo not given)	AHR activator 55
NC(=O)NC(=O)CC1S/C(=N/N=C2\CSC(=O)N2)NC1=O (stereo not given)	ALR inh 85
CC(C)Cn1c(/C=C/c2ccco2)nc2ccccc21	ALR inh 97.0
CCN(CCCNC(=O)CC(C(=O)N1CCc2ccccc21)n1ccnc1)c1ccccc1 (stereo not given)	ALR inh 98.9
Cc1cc(C)nc(NNC2=CC(=[N+]3CCCC3)CCC2)n1	none
CCCOc1ccc(CSC(=N)N)cc1C(=O)OC	ALR inh 99
Cc1cc(C)n(CC(O)CN2c3ccccc3Sc3ccccc32)n1 (stereo not given)	ALR inh 99.2
Cc1cccc(N/C=C/C(=O)c2cccs2)c1C	AHR activator 59
COc1ccc(NC(=O)CSc2ccc([N+](=O)[O-])cc2)cc1S(=O)(=O)N1CCOCC1	none (no result: A1 inh, ALR inh, SUMO Mot1 rescue)
COc1ccccc1NC(=O)C(C)OC(=O)/C=C/c1ccc2ccccc2n1 (stereo not given)	ALR inh 94.3
CCCc1cc(C(=O)N2CCCC(N3CCN(c4ccc(F)cc4)CC3)C2)no1 (stereo not given)	ALR inh 98
Cc1ccc(CNC(=O)CN(CCc2ccccc2)S(C)(=O)=O)cc1	none
CCN(CC)CC(=O)N1c2ccccc2Sc2ccccc21	none
Cc1cc(C(=O)N2CCCC(N3CCN(c4ccc(F)cc4)CC3)C2)no1 (stereo not given)	none
C=CCc1ccc(OCCCCCN2CCOCC2)c(OC)c1	SUMO Mot1 rescue 276.5
Clc1ccc(/C=N/Nc2nc(Cl)nc3ccccc23)cc1	AHR activator 65.3 (no result: ALR inh)
C=C1CC2C3CC[C@@]4(OCOC45COCO5)[C@@]3(C)C(O)CC2[C@@]2(C)CCC(=O)C=C12 (stereo not given in full)	none (no result: ALR inh, VLA-4 inh)
CC(=O)N1CC(=O)N=C1SCC(=O)Nc1nc(C)c(-c2ccccc2)s1	ALR inh 98
CCCNS(=O)(=O)c1ccc(CCC(=O)N2CCN(c3ccc(OC)cc3)CC2)cc1	none
Cc1cccc(OCc2n[nH]c(=S)n2Cc2ccccc2)c1	none (no result: ALR inh)
O=C1C(SCCO)=C(SCCO)C(=O)c2ccccc21	AHR activator 57.7
COc1ccc(NC(=O)CC(Cc2ccccc2)C(=O)O)cc1 (stereo not given)	SUMO Mot1 rescue 282
O=C(Nc1nc(-c2ccc(Cl)cc2)cs1)C1=COCCO1	none
Cc1ccc(-c2[nH]nc(N)c2N=Nc2ccccc2C)cc1	AHR activator 62.0

Bioassay records (PubChem BioAssay)
